High-throughput results deposited in PubChem BioAssay by several laboratories.
Beta2AR agonist – agonists of human beta-2 adrenergic receptor inducing internalization. P07550. Am2.2-beta2AR cells, FAP receptor internalization, flow cytometry. response, % (no concentration beside the values). 340,000 compounds, 0.43% hits. AID 504454;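 active = response above a set limit, near 3 SD of response in nonfluorescent compounds, cut at about 42% in these data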
Target sequence (P07550 whole entry, looked up): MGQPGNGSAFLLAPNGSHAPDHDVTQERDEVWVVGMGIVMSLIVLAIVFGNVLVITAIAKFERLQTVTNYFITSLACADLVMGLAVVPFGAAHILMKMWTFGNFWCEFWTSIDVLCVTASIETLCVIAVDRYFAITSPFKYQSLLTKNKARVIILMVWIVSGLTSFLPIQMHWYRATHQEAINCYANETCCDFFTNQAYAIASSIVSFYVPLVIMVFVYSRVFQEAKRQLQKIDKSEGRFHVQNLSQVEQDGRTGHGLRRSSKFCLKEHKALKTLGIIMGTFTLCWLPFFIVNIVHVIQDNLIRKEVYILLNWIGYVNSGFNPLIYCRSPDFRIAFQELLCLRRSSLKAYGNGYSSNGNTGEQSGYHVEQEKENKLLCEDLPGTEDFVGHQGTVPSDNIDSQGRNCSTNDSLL
CF NFkB inh – cystic fibrosis NF-kB activation inhibition; KKLEB NF-kB-GFP reporter, PAF-induced, GFP fluorescence overnight; inhibition, % at 5 µM; 360,000 compounds, 0.86% hits;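 active = at least 50% inhibition at 5 µM, scaled per plate between neutral and stimulator controls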;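 note: PAF is a Pseudomonas aeruginosa culture filtrate used as stimulus; plate controls were PAF-stimulated DMSO wells for no effect and unstimulated DMSO wells for full effect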
HIF-2a inh – HIF-2a inhibition; 786-0 RCC cells HIF-2a reporter, luciferase luminescence, overnight; inhibition, % at 18.8 µM; 360,000 compounds, 0.72% hits; AID 624352;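 active = inhibition of the luminescence signal of 40% or more relative to plate controls, in a single-dose primary screen at 18.75 µM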
KKLEB tox – counter-screen for CF NF-kB inhibitors: cytotoxicity. KKLEB CF airway cells viability, ATPlite luminescence, overnight; active compounds read low; cells stimulated with P. aeruginosa culture filtrate. activity change (cytotoxicity), % at 5 µM. 360,000 compounds, 0.36% hits. AID 602141;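 active = corrected activity change at or below -50% at 5 µM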
Peg3 promoter – inhibitors of Peg3 promoter; HeLa PEG-Prom luciferase reporter, luminescence, overnight; 360,000 compounds, 1.7% hits; inhibition, % at 20 µM;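 active = inhibition of at least 50% at 20 µM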
TRPM1 prom inh – MITF TRPM1 promoter inhibition in SK-MEL-5 cells | 330,000 compounds, 0.83% hits | inhibition, % at 12.5 µM | SK-MEL-5 TRPM1 promoter luciferase, 24 h;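 active = mean inhibition across replicates of 60% or more, whatever share of single replicates reaches that level; inconclusive = some that reach 60%, reason not given; inactive = mean inhibition across replicates below 60%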
Numbers without * were called inactive; ? = inconclusive; . = no result shown. Shown are actives, neighbours in structure and some others; about 2.8% of the full set was active somewhere.

SMILES	Beta2AR agonist	CF NFkB inh	HIF-2a inh	KKLEB tox	Peg3 promoter	TRPM1 prom inh
CC12CCC3C(CCC4CC(O)CCC43C)C1CC(=O)C2 (stereo unspecified)	.	-29	-23	19	-9	.
CC1CC(C)C[N+](=C2C=C(N3CCCC3)CC(C)(C)C2)C1 (stereo unspecified)	3	24	4	-1	34	70*
COc1ccc2cc(-c3cc(C(=O)O)c4ccccc4n3)ccc2c1	10	-2	35	-54*	30	28
O=C(COc1cc2oc(=O)c3c(c2cc1Cl)CCC3)Nc1ccc(CN2CCOCC2)cc1	42*	-12	-13	-3	19	-6
COc1ccc(NC(=O)c2cc(-c3ccccc3O)n[nH]2)cc1Cl	-7	-6	-64	11	-41	-4
O=C(N/N=C/c1ccccc1)c1ccc(N2CCCC2=O)cc1	64*	3	-49	4	-22	-24
CCCCN(CC)CCNC(=O)c1cc2c(-c3ccc(Cl)cc3)nn(C)c2s1	20	-5	31	-2	103*	68*
N#C/C(N=Nc1ccccc1O)=N\Nc1ccccc1O	-55	-46	-71	1	67*	69*
Cc1cccc(S(=O)(=O)N(C)C[C@H]2OCc3cnnn3CCCC(=O)N([C@H](C)CO)C[C@@H]2C)c1	.	-6	16	1	-2	.
COC(=O)[C@]12CCCCC=C1N(CCC1=CCCCC1)C(=O)[C@H](CC(=O)N1CCN(C(=O)c3ccco3)CC1)C2	.	.	2	.	.	.
COc1ccccc1CNC(=O)COc1cc(O)c2c(c1)OC(C)(C)CC2=O	.	-3	-26	-25	-3	.
COc1ccc(-c2nc3cc(C)c(Br)c(C)n3c2Cc2cccc(F)c2)cc1OC	.	0	-29	-14	-22	.
O=c1[nH]c(=S)[nH]c2c1C(c1ccc(F)cc1)OC(CCOCc1ccccc1)C2 (stereo unspecified)	.	-16	15	2	-8	.
COCCN1C(=O)COc2ccccc2C1C(=O)NC(C)(C)C (stereo unspecified)	.	.	3	.	.	.
O=C1CC(N(CCc2ccccc2)C(=S)Nc2ccccc2)C(=O)N1c1ccc(Br)cc1 (stereo unspecified)	13	11	-30	-8	54*	-10
C(#Cc1ccccc1)C[N+]1(CC#Cc2ccccc2)CCCCC1	2	4	9	-9	14	44
Cc1nc(Nc2nc(CSc3nc4ccccc4[nH]3)cc(=O)[nH]2)nc2ccccc12	8	31	-23	14	102*	7
Cc1ccnc(N/C=C(/NC(=O)c2ccccc2)C(=O)NN)n1	2	5	7	6	3	-2
Cc1ccc(/C=C2/NC(=O)N(c3ccccc3)C2=O)o1	10	3	-107	10	-132	-30
CNc1cncc(-c2cccc(C(=O)NCCN(C)C)c2)n1	.	8	13	-1	6	.
N#C/C(=C/c1ccc(-c2ccc([N+](=O)[O-])cc2)o1)C(=O)Nc1nc(-c2cccs2)cs1	3	-10	3	-10	55*	-12
ClC(Cl)(Cl)c1nc2ccccc2n2nncc12	-7	11	32	-9	79*	39
Cc1nnc(C)n1/N=C/c1cc2ccccc2nc1Cl	-4	-16	15	1	78*	9
COc1ccccc1N(CC(=O)NCCSCc1cccc(C)c1)S(=O)(=O)c1ccccc1	21	34	29	-22	61*	13
COc1ccc(CNC(=O)C2Cc3c(-c4cccc(F)c4)ccnc3O2)cc1OC (stereo unspecified)	.	-35	6	22	3	.
SMILES	Beta2AR agonist	CF NFkB inh	HIF-2a inh	KKLEB tox	Peg3 promoter	TRPM1 prom inh
Cc1ccc(-c2cc(C(=O)N3CCN(c4ncccn4)CC3)c3cc(Br)ccc3n2)o1	19	-8	10	0	52*	-14
Cc1ccc(S(=O)(=O)N2CCN(C(=O)CCc3nc4ccccc4c(=O)[nH]3)CC2)c(C)c1	-5	3	17	-20	0	3
COc1ccc(C(=O)N2CCOC2CNC(=O)C(=O)NCc2ccccc2)cc1 (stereo unspecified)	.	15	8	-16	-4	.
CCOC(=O)c1c(-c2ccccc2)csc1NC(=O)c1ccc(N2C(=O)CCC2=O)cc1	14	69*	15	-57*	12	-1
CCN1c2ccccc2NC2C1C(C(C)=O)C(=O)N2c1ccc(Cl)cc1 (stereo unspecified)	-64	-10	3	3	8	65*
Cc1ccc2nc(Cl)c(/C=C/C(=O)c3ccco3)cc2c1	8	41	-165	-22	16	-53
Cn1c(=O)c2c(nc(CN3CCN(Cc4ccccc4)CC3)n2Cc2cccc(Cl)c2)n(C)c1=O	-1	-25	-7	15	0	-3
CCOC(=O)C1(C)CCN1C(=O)c1ccc(OC)c(C(F)(F)F)c1 (stereo unspecified)	.	-21	11	3	-4	.
O=C(c1ccc2c(c1)CCC2)N1CCN(Cc2c(F)cccc2Cl)CC1	.	6	-2	-14	8	.
C#CCNC(=O)C[C@@H]1C[C@@]2(C(=O)OC)CCCCC=C2N(CCCCCCCC)C1=O	.	.	-5	.	.	.
COc1ccc(N=C(NN)c2ccc3ccccc3n2)cc1	-7	-1	56*	-1	-101	45
c1ccc(-c2noc(-c3ccc4ccccc4c3)n2)nc1	-3	-42	88*	-91*	87*	79*
CCN1CCN(Cc2ccc(NC(=O)c3ccc(C)c(NC(=O)c4nccnc4N)c3)cc2C(F)(F)F)CC1	19	71*	9	-19	81*	5
CCCCCCSc1cccc(-c2nc3ccccn3c2NCc2ccccc2)c1	9	4	-132	-4	74*	-4
COc1ccc(CNCC(O)(c2ccccc2)c2ccc(F)cc2)cc1 (stereo unspecified)	3	1	0	-18	-11	1
O=C1NC(Cc2ccc(O)cc2)c2nc3cc(Cl)ccc3c(=O)n2-c2cc3ccccc3cc21 (stereo unspecified)	.	0	-20	-9	57*	.
CCCCCCc1cc2cc(C(=O)Nc3ccc(OC)cc3)c(=O)oc2cc1O	20	52*	16	-57*	43	9
O=C(Nc1cccc(C(F)(F)F)c1)Nc1nnc([C@@H]2C[C@H](O)[C@@H](CO)O2)s1	.	40	3	11	-14	.
COc1ccc(/C=C2\SC(=S)N(CCC(=O)NC3=NCCS3)C2=O)cc1OC	6	-2	54*	-1	-4	7
CN1C(=O)[C@H]2[C@@H](c3ccc(C(F)(F)F)cc3)N[C@]3(CCCN(Cc4ccc(C(F)(F)F)cc4)C3=O)[C@H]2C1=O	.	-6	0	-4	9	.
